Results with a measured potency or affinity are listed apart. Inconclusive results are not listed. Activity calls are given as the source filed them. Unless noted, the rule behind the calls is not given here.
Tests used:
[1] = RMG-1 ovarian cancer cell viability loss – cherry-pick, dose response (AID 687029;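 active = signal drop whose fitted half-maximal concentration is at most twice the top valid dose, in every test run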;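 note: cells exposed to compound for 96 hours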)
[2] = CMV-driven luciferase expression suppression in HEK293 – cell-based, luminescence, dry powder, counter-screen for Pax8 inhibitor project, dose response (AID 743020;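 active = signal-lowering compounds whose fitted half-maximal concentration is at or below twice the top tested dose in every run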;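 note: HEK293 cells stably expressing the CMV luciferase reporter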)
[3] = general cell-killing toxicity readout – plate reader, dry powder samples, cytotoxicity control for PAX8 inhibitor project, dose response (AID 743021)
[4] = IGROV1 cell killing – plate reader, dry powder samples, PAX8 inhibitor project, dose response (AID 743043);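 note: more negative means fewer viable cells or more cytotoxicity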
[5] = OVCAR-3 cell viability loss – plate reader, dry powder samples, PAX8 inhibitor project, dose response (AID 743044); conditions: max activity: at 35 µM, hits give low values unless noted
[6] = toxicity toward immortalized ovarian surface epithelium – cell-based, plate reader, dry powder samples, cytotoxicity control for PAX8 inhibitor project, dose response (AID 743045);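 note: 0% = neutral control median and -100% = positive control median; more negative values mean more cell killing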
[7] = A2780 cell killing – plate reader, dry powder samples, cytotoxicity control, dose response (AID 743046);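 note: 0% = neutral control wells and -100% = cytotoxic reference compound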
[8] = OVCAR8 cell viability loss – plate reader, dry powder samples, PAX8 project, dose response (AID 743197)

Measured: max activity

Cn1nnnc1Sc1ncnc2scc(-c3ccc([N+](=O)[O-])cc3)c12
inactive: [1] | [2] | [3]

Cn1c(=O)c([N+](=O)[O-])c(Cl)c2ccccc21
inactive: [1] | [2] | [3]

C=CC[C@@H](CC(=O)N[C@H](CO)Cc1ccccc1)C(=O)N[C@H](COC(=O)[C@@H](CC=C)Cc1ccc(F)cc1)Cc1c[nH]c2ccccc12
inactive: [1] | [2] | [3]

C[n+]1c2n(c3ccccc31)N=C(c1cc(C(C)(C)C)c(O)c(C(C)(C)C)c1)CS2
inactive: [1] | [2] | [3]

CCOC(=O)/C=C/C(=O)Nc1cc(S(=O)(=O)Nc2ccc(OC)cc2)ccc1N1CCOCC1
inactive: [1] | [2] | [3]

Cc1ccc(CCc2nnc(SCC(=O)Nc3cccc(Cl)c3)n2-c2ccccc2)o1
inactive: [1] | [2] | [3]

CN1C(=O)/C(=C\C(=O)c2cccs2)c2ccccc21
inactive: [1] | [2] | [3]

Cc1ccc2nc(NNC(=O)c3ccc(S(=O)(=O)N4CCc5ccccc5C4)cc3)sc2c1
inactive: [1] | [2] | [3]

COc1ccc(S(=O)(=O)N(C)C[C@H]2Oc3ccc(NC(=O)Nc4ccc(C(F)(F)F)cc4)cc3C(=O)N([C@H](C)CO)C[C@@H]2C)cc1
inactive: [1] | [2] | [3]

C=C1C(=O)[C@@]23[C@H](O)C[C@@H]4C(C)(C)CC[C@H](O)[C@]4(C)[C@@H]2C[C@H](O)[C@@H]1[C@H]3O
inactive: [1] | [2] | [3]

Cc1cccc(CS(=O)(=O)c2ncc(Cl)c(C(=O)Nc3ccc(F)cc3)n2)c1
inactive: [1] | [2] | [3]

COc1cccc(-c2nc(CS(=O)(=O)CC(=O)NCCCN3CC(C)CC(C)C3)c(C)o2)c1 (stereo unspecified)
inactive: [1] | [2] | [3]

O[C@@H]1[C@@H](O)C=C2CCN3Cc4cc5c(cc4[C@H]1C23)OCO5 (stereo partly specified)
inactive: [1] | [2] | [3]

CC(=O)c1sc(NC(=O)CCS(=O)(=O)c2ccc(Cl)cc2)nc1C
inactive: [1] | [2] | [3]

Oc1ccc(C[C@H]2CN([C@@H](Cc3ccc(O)cc3)CN3CCC[C@@H]3CN3C(=S)NC[C@@H]3Cc3ccccc3)C(=S)N2CC2CCCCCC2)cc1
inactive: [1] | [2] | [3]

CC(C)=CCNc1ncnc2c1c(C#N)cn2C1OC(CO)C(O)C1O (stereo unspecified)
inactive: [1] | [2] | [3]

C=C1CC(COc2ccc3c(C)c(Cl)c(=O)oc3c2)(c2ccccc2)OC1=O (stereo unspecified)
inactive: [1] | [2] | [3]

CCCCCCN(C(=O)CCCN1C(=O)NC(c2ccc(-c3ccccc3)cc2)C(C(=O)OCc2ccccc2)=C1C)C(C)C(=O)NCCCC (stereo unspecified)
inactive: [1] | [2] | [3]

COc1cc2c(c(OC)c1OC)-c1ccc(OC)c(=O)cc1C(NC(C)=O)CC2 (stereo unspecified)
inactive: [1] | [2] | [3]

CCCCCc1cc(=O)oc2c(C(CCN3CCCCC3)c3ccc4c(c3)OCO4)c(OC)cc(OC)c12 (stereo unspecified)
inactive: [1] | [2] | [3]

CN1CCN(c2ccc(S(=O)(=O)N3CCCCC3)cc2NC(=O)/C=C/c2ccc(Cl)c([N+](=O)[O-])c2)CC1
inactive: [1] | [2] | [3]

CCCCn1c(=O)[nH]c(=O)c2c1nc(Cn1ncc(Cl)c(Cl)c1=O)n2CCC
inactive: [1] | [2] | [3]

C[C@@H]1CCCCO[C@@H](CN(C)Cc2ccc(Cl)c(Cl)c2)[C@H](C)CN([C@H](C)CO)C(=O)c2cc(NC(=O)Nc3ccc(C(F)(F)F)cc3)ccc2O1
inactive: [1] | [2] | [3] | [4] | [5] 52.8% [at 0.26 µM, hits give low values] | [6] | [7] | [8]

CNc1ccc(Br)cc(C(=O)/C=C/c2cc(OC)ccc2OC)c1=O
inactive: [1] | [2] | [3]

CCOC(=O)C1=CN(Cc2cccc(-c3cccnc3)c2)S(=O)(=O)N(C)C1C (stereo unspecified)
inactive: [1] | [2] | [3]

COc1ccc(-c2ccc3c(c2)[C@@H]2[C@@H](CCN2C(=O)NC2CCCCC2)[C@H](CO)N3C)cc1
inactive: [1] | [2] | [3] | [4]

C[C@H](CO)N1C[C@H](C)[C@H](CN(C)Cc2ccc(-c3ccccc3)cc2)Oc2ccc(NS(=O)(=O)c3ccc(F)cc3)cc2CC1=O
inactive: [1] | [2] | [3] | [4] | [5] -42.4% | [6] | [7]

CCN(CC)c1ccc2c(cc1=O)[C@@H](NC)CCc1cc(OC)c(OC)c(OC)c1-2
inactive: [1] | [2] | [3]

COc1cccc(-c2cnc3c(NC=O)cc(-c4ccc(OC)cc4OC)cn23)c1
inactive: [1] | [2] | [3]

C[C@H](NC(=O)c1ccco1)C(=O)Nc1cccc([N+](=O)[O-])c1
inactive: [1] | [2] | [3]

Cc1cc(C(=O)Nc2cccc3c2O[C@H](CN(C)Cc2ccc(Oc4ccccc4)cc2)[C@@H](C)CN([C@H](C)CO)C3=O)n(C)n1
inactive: [1] | [2] | [3] | [4] | [5] -26.8% [at 16 µM, hits give low values] | [6] | [7]

C[C@H](CO)N1C[C@H](C)[C@@H](CN(C)CC2CCCCC2)Oc2c(NC(=O)CCCCCC(=O)Nc3ccccc3N)cccc2C1=O
inactive: [1] | [2] | [3] | [4] | [5] 16% [at 1 µM, hits give low values] | [6] | [7]

O=C(Nc1ccc(C(F)(F)F)cc1)Nc1ccc2c(c1)[C@H]1C[C@H](CC(=O)N3CCc4ccccc4C3)O[C@H](CO)[C@H]1O2
inactive: [1] | [2] | [3] | [4] | [5] 20.8% [at 0.5 µM, hits give low values] | [6] | [8]

COc1ccc(S(=O)(=O)Nc2ccc3c(c2)C(=O)N([C@H](C)CO)C[C@H](C)[C@@H](CN(C)Cc2ccc(C(F)(F)F)cc2)OCCCC[C@H](C)O3)cc1
inactive: [1] | [2] | [3] | [4] | [5] -20.9% [at 0.5 µM, hits give low values] | [6] | [7] | [8]

C[C@@H]1CCCCO[C@@H](CN(C)Cc2ccc(C(F)(F)F)cc2)[C@H](C)CN([C@H](C)CO)C(=O)c2cc(NS(=O)(=O)c3cccs3)ccc2O1
inactive: [1] | [2] | [3] | [4] | [5] -15.8% | [6] | [7] | [8]

COc1ccc(CN(C)C[C@H]2OCCCC[C@H](C)Oc3ccc(NC(=O)Nc4ccc(C(F)(F)F)cc4)cc3C(=O)N([C@H](C)CO)C[C@@H]2C)cc1
inactive: [1] | [2] | [3] | [4] | [5] -28.6% [at 8 µM, hits give low values] | [6] | [7] | [8]

C[C@H]1CN([C@@H](C)CO)C(=O)Cc2cc(NC(=O)C3CC3)ccc2O[C@@H]1CN(C)Cc1ccc(-c2ccccc2)cc1
inactive: [1] | [2] | [3] | [4] | [6]

COc1ccc(CN(C)C[C@H]2Oc3ccc(NC(=O)Nc4ccc5c(c4)OCO5)cc3CC(=O)N([C@H](C)CO)C[C@H]2C)cc1
inactive: [1] | [2] | [3] | [4] | [5] -9.48% [at 18 µM, hits give low values] | [6] | [7] | [8]

Cn1nnnc1Sc1ncnc2scc(-c3ccccc3Cl)c12
inactive: [1] | [2] | [3]

COc1ccc(S(=O)(=O)Nc2ccc3c(c2)C(=O)N([C@H](C)CO)C[C@H](C)[C@@H](CN(C)Cc2ccc(Cl)c(Cl)c2)OCCCC[C@@H](C)O3)cc1
inactive: [1] | [2] | [3] | [4] | [5] -37.4% [at 8 µM, hits give low values] | [6] | [7] | [8]

COc1ccc(S(=O)(=O)Nc2ccc3c(c2)C(=O)N([C@H](C)CO)C[C@@H](C)[C@H](CN(C)C(=O)Nc2ccc(C(F)(F)F)cc2)OCCCC[C@H](C)O3)cc1
inactive: [1] | [2] | [3] | [4] | [5] -37.1% | [6] | [8]

O=C(Nc1cccc(Cl)c1)Nc1nnc(CSCCOc2ccc(Cl)cc2)s1
inactive: [1] | [2] | [3] | [4]

COc1ccc(S(=O)(=O)Nc2ccc3c(c2)CC(=O)N([C@H](C)CO)C[C@H](C)[C@@H](CN(C)Cc2ccc(Cl)c(Cl)c2)O3)cc1
inactive: [1] | [2] | [3] | [4] | [5] 16.2% [at 16 µM, hits give low values] | [6] | [7] | [8]

C[C@@H]1CN([C@@H](C)CO)C(=O)c2cc(NC(=O)Nc3ccc(C(F)(F)F)cc3)ccc2O[C@@H](C)CCCCO[C@@H]1CN(C)CC1CCCCC1
inactive: [1] | [2] | [3] | [4] | [5] 15.9% | [6] | [7] | [8]

CN=c1scc(-c2cccs2)n1/N=C/c1ccccc1O
inactive: [1] | [2] | [3]

COc1cccc(S(=O)(=O)N(C)C[C@@H]2OCc3ccccc3-c3c(n(C)c4ccccc34)C(=O)N([C@H](C)CO)C[C@@H]2C)c1
inactive: [1] | [2] | [3] | [4] | [5] -14.8% | [6]

Cc1ccc(S(=O)(=O)Nc2ccc3c(c2)C(=O)N([C@H](C)CO)C[C@@H](C)[C@H](CN(C)Cc2ccc(C(F)(F)F)cc2)OCCCC[C@@H](C)O3)cc1
inactive: [1] | [2] | [3] | [4] | [5] 6.08% [at 0.5 µM, hits give low values] | [6] | [7] | [8]

Cc1ccc(S(=O)(=O)Nc2cccc3c2O[C@@H](CN(C)Cc2ccc(Oc4ccccc4)cc2)[C@@H](C)CN([C@H](C)CO)C3=O)cc1
inactive: [1] | [2] | [3] | [4] | [5] 15.8% [at 1 µM, hits give low values] | [6] | [7] | [8]
